In the supplement of paper PMC3334620:
Whole data set: some 33,000 sequences, median “E-score (-0.5 to 0.5)” near -0.036, cut for the highest 2% near 0.37. What follows is part of a selection rich in the highest values, with near analogues and random picks from the rest.

Target: T1, Yer064c (UniProt P40041)
T1 sequence: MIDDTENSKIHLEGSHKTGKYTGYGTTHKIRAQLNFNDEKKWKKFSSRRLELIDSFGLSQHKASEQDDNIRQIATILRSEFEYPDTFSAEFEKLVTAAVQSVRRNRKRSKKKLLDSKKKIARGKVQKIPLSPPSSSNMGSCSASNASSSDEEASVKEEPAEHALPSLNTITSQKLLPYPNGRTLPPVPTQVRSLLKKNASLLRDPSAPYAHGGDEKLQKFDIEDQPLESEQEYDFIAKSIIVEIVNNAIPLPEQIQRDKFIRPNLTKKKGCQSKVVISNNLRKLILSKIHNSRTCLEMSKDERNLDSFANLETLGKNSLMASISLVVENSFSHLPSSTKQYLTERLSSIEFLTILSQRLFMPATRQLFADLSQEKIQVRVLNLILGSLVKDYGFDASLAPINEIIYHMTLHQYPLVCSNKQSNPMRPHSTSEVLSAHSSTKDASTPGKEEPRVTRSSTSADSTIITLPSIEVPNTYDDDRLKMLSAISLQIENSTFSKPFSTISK
Test: PBM E-score (8-mer binding enrichment) (E-score (-0.5 to 0.5)); higher = stronger / more preferred TF binding
Settings: protein concentration: 200 nM; construct: GST-full length
Method: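 Universal 'all 10-mer' protein binding microarrays (Agilent AMADID 015681) probed with GST-tagged S. cerevisiae TFs (full-length or DBD) made by in vitro transcription/translation (PURExpress), about 100-200 nM. Bound TF was detected with fluorescent anti-GST. Each ungapped 8-mer (which stands for itself and its reverse complement) is scored by the PBM enrichment score (E-score), a modified Wilcoxon-Mann-Whitney statistic from -0.5 to +0.5, computed with the Universal PBM Analysis Suite. Scale: above 0.35 generally sequence-specific binding.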

Row | Sequence | PBM E-score
1 | GAAGACGC | -0.193
2 | GAGTTCGA | 0.185
3 | AGCGAGTA | 0.115
4 | AAGTCAAA | 0.288
5 | CTCGCGCA | -0.0489
6 | TGAATCAA | 0.419
7 | CGTACTCA | 0.335
8 | AATGACTG | 0.441
9 | AATCGTAT | 0.118
10 | ATAATCTC | 0.137
11 | GACTGGGC | 0.0848
12 | CTAATTAG | 0.175
13 | AGTTCCAC | -0.0556
14 | CATTAGAC | 0.0825
15 | ACGCATCT | -0.0617
16 | GGACTGAA | 0.109
17 | TAGAAAGA | 0.113
18 | AAGTGACC | -0.00564
19 | CCGGAGGC | -0.154
20 | ATTCAGTC | 0.341
21 | ATGCACCC | -0.0692
22 | CTTACTAC | -0.0948
23 | AGGACTAC | 0.341
24 | TGAGTACA | 0.376
25 | CGAATCAG | 0.384

Row | Sequence | PBM E-score
26 | ACTCAGCG | 0.269
27 | ACTGAGTC | 0.477
28 | CCTTCGTA | -0.15
29 | GCGGAGTA | -0.0756
30 | AAGTCGCC | 0.222
31 | CTCGATTA | 0.186
32 | ATGTCATC | -0.179
33 | GTGACGGA | -0.0635
34 | CATGACGA | 0.0513
35 | ACGCCATC | -0.136
36 | ATAGAGAC | 0.0997
37 | TCGCTCCA | -0.0823
38 | TCATATGA | 0.393
39 | GGTCAAGA | -0.0401
40 | TGAAGTAA | 0.0152
41 | ATTCACGG | 0.196
42 | AAAAGACA | -0.0266
43 | ATGAGCCA | 0.396
44 | GGAAGTGA | 0.0158
45 | TCTCATCA | 0.115
46 | CCGACTCG | 0.296
47 | AAATAGTC | 0.382
48 | ACGTAGTC | 0.39
49 | ACGATTAG | 0.152
50 | CCTTCTGA | -0.0564

Row | Sequence | PBM E-score
51 | CCGTCCTC | -0.281
52 | GCACCCCC | -0.268
53 | CTGCATTC | -0.0186
54 | GACTATTA | 0.379
55 | ACGTAGTA | -0.0277
56 | CTCGACTA | 0.299
57 | AGAATCAG | 0.325
58 | TTTAGAAA | 0.0151
59 | CGTCATTA | -0.0609
60 | CAGTCATG | 0.458
61 | CCATCCTA | 0.0627
62 | ATGCGAAG | -0.0967
63 | CCGACTTC | -0.0761
64 | ACAGACTA | 0.0746
65 | AGGTCATA | 0.171
66 | GGTCGTGA | -0.0505
67 | AGATAGTA | 0.177
68 | AATGAGTG | 0.249
69 | ATGAGGGG | -0.125
70 | AAACTAAG | 0.175
71 | TGTTGAAA | 0.0239
72 | CACATGTC | 0.0407
73 | ACGCCTAG | -0.133
74 | AGACCCGG | -0.0102
75 | ACTGTGAC | 0.397

Row | Sequence | PBM E-score
76 | AACTCCGA | -0.0453
77 | GCGGACCA | -0.0691
78 | CAATCAAG | 0.212
79 | ATGGGCGA | 0.0478
80 | AGCTAAGG | -0.317
81 | AGTCAGCA | 0.455
82 | ACGGAGTC | 0.431
83 | ATTTGGTG | -0.0429
84 | AAGTCACC | 0.447
85 | ATCATGAC | 0.369
86 | GTCACAGA | 0.237
87 | CGACTCCA | 0.378
88 | CGAGCAGA | -0.0955
89 | ATGATTAG | 0.438
90 | AGCCGAGA | 0.0772
91 | CTAATCAC | 0.393
92 | TCGTTCCA | -0.108
93 | GACCTTTA | -0.0143
94 | AAAACAGG | -0.126
95 | AGACTCCT | 0.337
96 | TACTACCA | 0.00773
97 | TCGACGAA | -0.00207
98 | ACTTATCG | 0.0591
99 | ATTGGACA | -0.0986
100 | AGTGATGA | 0.261

Row | Sequence | PBM E-score
101 | TAGAATCA | 0.362
102 | GCGACTAA | 0.442
103 | ACTGGGAC | 0.0246
104 | AATTTAGT | 0.363
105 | CCAGACTC | 0.206
106 | CACTCACA | 0.0403
107 | CAACCTGC | -0.127
108 | CACTCATA | 0.259
109 | AAGGGGCC | -0.145
110 | AGGTACCG | -0.156
111 | ATTAGTTG | 0.118
112 | CATAGTCA | 0.466
113 | AAATCACA | 0.219
114 | CCTGACGC | -0.133
115 | ACGTGACA | -0.138
116 | AAATCACG | 0.264
117 | CTGACTTA | 0.407
118 | GATAGGCC | -0.339
119 | ATTCGCGA | 0.122
120 | GCGAAAAC | -0.131
121 | AGTCAGAC | 0.436
122 | GGAGACTA | 0.375
123 | GTACAGGA | -0.0544
124 | AGCGTCCG | -0.131
125 | GGTCAACC | -0.0162

Row | Sequence | PBM E-score
126 | TGACTGCA | 0.404
127 | ATTACTCG | 0.202
128 | GGCAGTGA | 0.0347
129 | AGTTTTGC | 0.0632
130 | GGTCATAC | 0.123
131 | ACATGACG | -0.00033
132 | TCGAGTAA | 0.11
133 | CACTACTC | 0.112
134 | CGGAATCA | 0.392
135 | GTTAGTTA | 0.165
136 | AACAGTCA | 0.384
137 | AGAATCCC | 0.0788
138 | TACTCTAA | -0.042
139 | AATCACGA | 0.347
140 | CCTGACAA | -0.124
141 | CACAGTCA | 0.411
142 | AGCGCATC | -0.0879
143 | ACTGTCCG | -0.022
144 | CATAGTAA | 0.212
145 | CGAGTCCA | 0.0419
146 | AATCATCT | 0.453
147 | ACTAGTCC | 0.164
148 | AAAGACTG | 0.157
149 | CGGTAGTC | 0.409
150 | AATCATCC | 0.468

Row | Sequence | PBM E-score
151 | CCAGAGTA | -0.0992
152 | TACTGATA | 0.0643
153 | AATCAATG | 0.236
154 | GATCGTAA | -0.068
155 | GATGGCTA | 0.359
156 | AAAGTCCA | 0.0185
157 | CGTCAACA | -0.189
158 | ACTTAGTA | 0.162
159 | CGACTAGC | 0.297
160 | CGAGTCCG | 0.272
161 | GAGGACTA | 0.369
162 | CCTCATCC | -0.323
163 | AGTGAGTA | 0.355
164 | GTGAGTAA | 0.331
165 | AAATCATG | 0.385
166 | CGTCTTAA | -0.00451
167 | GTGACTAA | 0.488
168 | ATATCATC | -0.113
169 | CCAAGTCA | 0.317
170 | CGCCGAAA | -0.059
171 | GTGGTTAA | 0.222
172 | GTCATACA | 0.374
173 | AGTCAACC | 0.442
174 | GCCAATAC | -0.222
